Measured values published in the supplement of paper PMC11417369.
In all, about 25,000 sequences were measured (“ln(normalized median fluorescence intensity)”: median about 6.7, highest 2% from about 10 on). For the sample, the highest values were picked, then their nearest neighbours and some sequences at random.

test system: PfHDP1 homeodomain (GST-tagged); test: gcPBM binding intensity (ln(normalized median fluorescence intensity)); higher = stronger DNA binding
In short: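 After 1 h on an Agilent 4 × 180k array of primer-extended double-stranded 36-bp intergenic genomic probes and negative controls, bound GST-tagged P. falciparum DNA-binding domains were detected with Alexa488 anti-GST antibody and scanned at 488 nm. The domains had been expressed in E. coli, and binding took place in 1× PBS with 1% milk, 0.2 mg/ml BSA, 0.5% salmon testes DNA and 0.03% Triton X-100. Binding intensity is the highest Masliner-normalised natural-log median intensity across replicate spots of either probe orientation.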

| Sequence | gcPBM binding intensity (ln) |
| --- | --- |
| TTTTGTACATCTTTTGCACACGTAATGTTATTATAA [CACACA_site1259] | 10.6 |
| GTAGACTGAAACCACACACACATATATATATATATT [CACACA_site605] | 6.93 |
| ATATATATATATATATGTACTTATTTATCGTATTAT [XGTACX_site3520] | 9.59 |
| ACATAAAATAAATATACACACATATGTATATATTAT [CACACA_site3041] | 6.59 |
| TTTTAAATATGCCATACACACTACTCTATAATAAAT [CACACA_site6987] | 6.56 |
| CGCGAACATACATACACACACATATATATATCTGTA [CACACA_site4277] | 6.98 |
| TATATATTATATATATGTACATATTGTTGTGTATAT [XGTACX_site767] | 7.15 |
| TCATATTATAAATAAATAAATAAATATATATATATA [CACACA_negctrl_site577] | 8.76 |
| TATTAATAAATATGTTTACACACGAAAATACATTTT [CACACA_site1012] | 6.35 |
| TTTTTTTTTTTTTATTGTACTTATTTTTTTATGTTT [XGTACX_site7725] | 5.96 |
| TATACATATGAAAATACACACATACATACAGATATA [CACACA_site5002] | 6.64 |
| CACACGCACGGACACACACACATATAAAATCTATAT [CACACA_site6428] | 7.73 |
| AGTGAGAAATACATAATAATACATTATGTGCATATT [XGTACX_negctrl_site247] | 10.7 |
| ATATATATATATTGCACACATATAAATATATATATT [CACACA_site807] | 10.6 |
| ATCCTTAATATGAACACACAAATATATTGCACATAT [CACACA_site6230] | 10.9 |
| TATGTGCACCCATGTACATGCGGACATATGTTATAT [TGCATGCA_site383] | 10.6 |
| ATATATGTAACATATTGTACATATATGTATGTATGT [XGTACX_site3281] | 6.97 |
| AGATATATAAATATTACACACTATATATCTATTTAT [CACACA_site6466] | 6.64 |
| CAGAATAATTTTATCGGTACACACTGTATGCATAAT [XGTACX_site736] | 6.88 |
| TCCGTATAATTTTGCACACGAATATAAATTTGATAA [CACACA_site136] | 10.9 |
| TTTTAAAAAAATATAATACACACCAAAAATATGCAC [CACACA_site2131] | 7.15 |
| GGAAAAAATATATGCACACCCCCCAAAAAAAAAAAA [CACACA_site2222] | 9.67 |
| AAAATTAGATTATGCACACACACTTAAAAATAATAA [CACACA_site1975] | 10.1 |
| GTATTATTATTATGCACACAAAAATATTTATACATA [CACACA_site3656] | 10.9 |
| ATAAAAAAATAAAACACACACATATAGATTATAGAT [CACACA_site7343] | 7 |

| Sequence | gcPBM binding intensity (ln) |
| --- | --- |
| TTGTACATCTTTTGCACACGTAATGTTATTAAAATA [CACACA_site4827] | 10.7 |
| AATTATATAACAAATTGTACGAATGAAAATATTATT [XGTACX_site4237] | 6.79 |
| ACAAGATAATAGAGAAGTACTAATAAACATACACAA [XGTACX_site6617] | 6.9 |
| GAAAATAGAAAAAGCACACATATATTTTGGAATGTA [CACACA_site551] | 6.5 |
| TTTTTTTTCTATGTGGTGCACATTATTTTTTTTTTT | 9.27 |
| TGTATGTATTAATGCGCACACAAAAAATAACAATAT [CACACA_site1848] | 7.88 |
| TATGTTTTTACATATTGTACATATTCTTGTAATACG [XGTACX_site1179] | 6.29 |
| AATTATATATAAAGAAGTACTATTTCAAGGAGTTTT [XGTACX_site3837] | 6.34 |
| ATTAGTATATTTCTCTGTACTTACATTAAAATATAA [XGTACX_site2217] | 6.41 |
| AATTATTTACCCTATACACACAAAACAGACTAAAAA [CACACA_site6688] | 6.76 |
| ATTTATAAAATTAATGCACACATCAGCATTTATAAA [CACACA_site1025] | 10.6 |
| TTCATATTATAGTGCACACAAAAATATATATATGGT [CACACA_site2855] | 10.4 |
| TTATAATTTTAATGTGCACACAATTAAAATATTATA [CACACA_site5172] | 10.2 |
| ACATTAAGACACATTGCACACGTGCACCCATAGAAA [CACACA_site8029] | 10.5 |
| AATATTATTTATATTTGTACACAGTAATATAAAATA [XGTACX_site4884] | 6.25 |
| TTGAAGAATAAATATGCACACATGCATATATTTTTA [CACACA_site5840] | 9.33 |
| AGAATAAATATGCACACATGCATATATTTTTACACT [TGCATGCA_site893] | 10.3 |
| AACTGTACAATTTTTGTGCACAATAATTATTAATAT [GTGCAC_site9462] | 11 |
| GAACATTTATTGTGTGTGCACAATTCTTTTTTAACC [GTGCAC_site9697] | 10.2 |
| ATCATATTTATGTTGGTGCATTATGCATGGATTTTA [GTGCAC_site9795] | 10.8 |
| TATGTCAATTTTCATACATGCGCATAATCTTTATTT [TGCATGCA_site807] | 7.53 |
| GGAGGTTGTTATAAAAGTACAAAAAGTTGCAATTTT [XGTACX_site7351] | 10.7 |
| CATACATATATTATTGCACACATATAAAATACCCCC [CACACA_site9292] | 10.4 |
| CCCATGCATTTTTGCACACACATATATATATAAATA [CACACA_site1430] | 10.8 |
| TAAGAAATAAATAGTACACACATAGACACCCACCGA [CACACA_site1516] | 7.1 |

| Sequence | gcPBM binding intensity (ln) |
| --- | --- |
| ATAATATAAATACAAACACACAATTGTGTCCACATT [CACACA_site6920] | 6.79 |
| AAAAAAAAAAAACACACACACACACCCATATATAAA [CACACA_site1170] | 6.79 |
| TTTGTTCATATTATTGTGCACTTAAACGTAACAAAA [GTGCAC_site9505] | 10.1 |
| ATTGTGCACTTATATGCACACATTTTAGTTTTTTTT [CACACA_site2028] | 11.5 |
| TTATATGCTCAATGTTGTACATGTAGATATATATAT [XGTACX_site8211] | 9.77 |
| ATTAAGACACATTGCACACGTGCACCCATAGAAAAA [CACACA_site408] | 10.5 |
| CATATTTATAAATATAAACACACAACATTATATGCA [CACACA_site9065] | 6.82 |
| ATGTTTTTTATTCTTCGTACGTATGAACGATAGTGT [XGTACX_site4225] | 6.71 |
| ATATATATATAAAGTTGTACATTTTTTATTTTTTCA [XGTACX_site7847] | 8.52 |
| TATATATATATGTGCACACCAATTGTATGTAATATA [CACACA_site3889] | 10.6 |
| ATATAATTACATTGATGTACACGAAATGATTAACAT [XGTACX_site5183] | 6.43 |
| ATCATTTGCATACGCACACACACATAAAAAGAAAAA [CACACA_site355] | 8.44 |
| ATTAAAAATTCAATTGCACACGCACATATTTTAATA [CACACA_site8618] | 9.92 |
| GAAATTAAATGACATACACACTATATTATAGATTTT [CACACA_site7468] | 6.23 |
| CAGACGCACGTATTTGCACACATTGCCACGTAATTA [CACACA_site3349] | 10.2 |
| AAAATTTAATATAATGCACACATAAAAAAAAAAAAA [CACACA_site7923] | 10.4 |
| AATATATTTGTGTATGTGCGCAGTGTGTAATTTATT [GTGCAC_site9765] | 7.92 |
| AAAAGGAGAAATATTGCACACGTGCAAAATGGTATG [CACACA_site4300] | 11 |
| CATACATACATACATACACACACATATATATATATA [CACACA_site8593] | 9.27 |
| GTACACTAATTATGTGCACACAAATTAAAGGTCTAC [CACACA_site146] | 11 |
| AATAAAAAAAAATGCACACATATATATATATATATA [CACACA_site2421] | 9.87 |
| TGTATAAATATATGCACACATATATATATTTATATA [CACACA_site3473] | 10 |
| CCATTTTAAATATGCACACAGATGCACTAACCCATT [CACACA_site1883] | 9.9 |
| AAAATGTGCATATTTGCACACTTCAATATATATATA [CACACA_site1791] | 11.2 |
| ATCAACATCTAACATTGTACATGTGATGTGTAAAAG [XGTACX_site547] | 6.69 |

| Sequence | gcPBM binding intensity (ln) |
| --- | --- |
| TAAATAATAATAAATGTGCACAGGTATTAACAAAAA [GTGCAC_site9988] | 10.6 |
| TATTCATGCATATACACACACATATATTTATATTTT [CACACA_site7786] | 7.08 |
| TCAAAAAATATATTTGCACACTCAAAAAAAAAAAAA [CACACA_site860] | 10.2 |
| TTTTGTTTATGTGTGCATTATATTATATTTTTTATT [TGCATGCA_negctrl_site146] | 10.2 |
| AAAAGTTGTATTTGCACACATAAAAAAAAGATATTA [CACACA_site3840] | 10.3 |
| AAAATATAATATAATGCACACATAAACAAAAAAAAA [CACACA_site8161] | 10.1 |
| ATGTATGTTTGTTATGCACACAAATGCATCTTATTT [CACACA_site8861] | 10.3 |
| AATAATGAAGCTTATGCACACGTTCATTATTTATAT [CACACA_site5736] | 10.6 |
| TTCTATTTTATATGTGCACACATATACACCCACAAA [CACACA_site1130] | 10.9 |
| CAGTTAATGTTGGTACTTTATATAAAAATGATATGA [CACACA_negctrl_site1600] | 6.67 |
| TCAAAAGAATAATTGGTGCAAATTATATAATATAAT [GTGCAC_site9804] | 10.5 |
| AATACAAACCAAAAAGTAAATACATCAACATGATCA [CACACA_negctrl_site140] | 6.26 |
| AGAGAGATGACAAAAAGATGAATAACGTTAAGGGAT [XGTACX_negctrl_site120] | 7.4 |
| TATATTATTAATTAAGCACACATTATTTTTATAATA [CACACA_site3982] | 6.37 |
| CGCGAACATACATACACACACATATTTATATAGGTA [CACACA_site6241] | 6.69 |
| AATCTAATATAATGCACACATAAAAAAAAATCAAAC [CACACA_site3633] | 10.7 |
| TACAACAATTTTTGCACACACCAAAACATAAAATAA [CACACA_site4964] | 10.3 |
| AACGGGTAATGCACAAAAAAAAAAAAATAAAATAAA [TGCATGCA_negctrl_site474] | 10.9 |
| TGTGTATATGTGCAAAGTACAAAAAAGAAATTATTT [XGTACX_site7569] | 9.87 |
| TACGTAAATTCTAATACACACTATAGGATATTCTGC [CACACA_site7248] | 6.41 |
| TTATGATAATTTTGCACACACTTAGGAAAAATTATG [CACACA_site4949] | 10.9 |
| TATATTGCAAAAAGTACACACATAAATAAATACATA [CACACA_site6589] | 9.04 |
